From PubChem BioAssay (NCATS)
Inconclusive results are not listed. Activity calls are given as the source filed them. Calls come from the whole dose curve; as a rule, active = well fitted curve in the direction sought with a large enough effect in the signal ratio, with a control signal flat (not every such curve was filed as active); inconclusive = small, poorly fitted or top-dose-only effect, or effect the other way, or a change in a side signal; inactive = no such curve, though single readings can be large or run the other way; the % refers to the signal ratio.

Biological target: Peroxisome proliferator-activated receptor gamma (Homo sapiens) (UniProt P37231)
Sequence (P37231 whole entry, looked up): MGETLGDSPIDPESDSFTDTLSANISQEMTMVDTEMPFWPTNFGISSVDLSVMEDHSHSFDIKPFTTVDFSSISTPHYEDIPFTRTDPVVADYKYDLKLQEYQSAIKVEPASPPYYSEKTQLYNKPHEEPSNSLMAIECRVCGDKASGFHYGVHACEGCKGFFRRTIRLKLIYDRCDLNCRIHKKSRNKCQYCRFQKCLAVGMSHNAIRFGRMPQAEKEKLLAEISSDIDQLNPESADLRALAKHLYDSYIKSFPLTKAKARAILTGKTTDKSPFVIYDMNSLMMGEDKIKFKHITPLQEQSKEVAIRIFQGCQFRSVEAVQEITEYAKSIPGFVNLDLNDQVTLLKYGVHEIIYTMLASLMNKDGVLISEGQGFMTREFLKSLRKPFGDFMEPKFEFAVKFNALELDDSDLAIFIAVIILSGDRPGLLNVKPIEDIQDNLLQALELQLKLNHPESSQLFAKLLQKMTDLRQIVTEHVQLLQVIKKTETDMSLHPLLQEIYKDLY
Assay: qHTS assay for small molecule agonists of peroxisome proliferator-activated receptor gamma signaling (AID 588536)
Conditions: HEK293 PPARg-UAS-bla, beta-lactamase ratio, 16 h; series mostly up to 76.7 µM; activation: at the top concentration
Text: NIH Chemical Genomics Center [NCGC] U.S. Environmental Protection Agency [EPA] National Institutes of Environmental Health Sciences [NIEHS] National Toxicology Program [NTP] NCGC Assay Overview The Peroxisome proliferator-activated receptors (PPARs) are lipid-activated transcription factors of the nuclear receptor superfamily with three distinct subtypes namely PPAR alpha, PPAR delta (also called PPAR beta) and PPAR gamma. All these subtypes heterodimerizes with Retinoid X receptor (RXR) and these heterodimers regulate transcription of various genes. PPAR-gamma (glitazone receptor) agonists have been used in the treatment of type 2 diabetes and dyslipidaemia. It is involved in the regulation of glucose and lipid metabolism. PPAR-gamma activates certain genes like Paraoxonase 1 which is responsible for hydrolyzing organophosphates. PPAR-gamma agonists may also be therapeutically important in the treatment of coronary artery disease, obesity and cancer and atherosclerosis.
NCGC Assay Protocol Summary Using a beta-lactamase reporter-gene under control of Peroxisome Proliferator-Activated-gamma (PPAR-gamma) response element, a cell-based assay [GeneBLAzer PPAR-gamma-UAS-bla assay developed by Invitrogen] was used to measure PPAR-gamma ligands signaling. GeneBLAzer PPAR-gamma-UAS-bla-HEK293 cells were used with assay medium containing 1% charcoal/dextran treated FBS. The assay was performed in clear bottom black Greiner 1536-well plates. Rosiglitazone was used in the screen as the positive control. Library compounds were measured for their ability to stimulate the reporter gene activity. Compounds were screened in a titration series in 1536-well format. The fluorescence intensity (405 nm excitation, 460/530 nm emission) was measured using an EnVision plate reader. Data was normalized relative to Rosiglitazone control (2 uM, 100%), and DMSO only wells (basal, 0%). Concentration-response titration points for each compound were fitted to the Hill equation yielding concentrations of half-maximal stimulation (EC50) and maximal response (efficacy) values. qHTS protocol for PPAR-gamma beta-lactamase assay in agonist mode [Step] [Parameter] [Value] [Description] 1. Reagent; 6 uL; 3000 cells/well 2. Incubation; 37 C for 6 - 6.5 hrs 3. Compounds; 23 nL; 0.59 nM to 92 uM 4. Controls (Rosiglitazone); 23 nL, - One column with dose response, start 19 uM, 1:3 dilutions in duplicates - Final concentrations of 2 uM and 0.5 uM in two columns 5. Incubation; 37 C for 16 hrs 6. Detection reagent; 1 uL of CCF4-dye 7. Incubation; RT for 2 hrs 8. Detection; Fluorescence; Envision plate reader

| Compound | Potency | activation |
| --- | --- | --- |
| O=[N+]([O-])c1ccc(Oc2ccc(C(F)(F)F)cc2[N+](=O)[O-])cc1 | 3.55 µM (active) |  |
| O=C(O)C(F)(F)C(F)(F)C(F)(F)C(F)(F)C(F)(F)C(F)(F)C(F)(F)C(F)(F)F |  | -0.296% (inactive) |
| CCOP(=S)(Oc1cnc(C(C)(C)C)nc1)OC(C)C (stereo not given) |  | -6.63% (inactive) |
| CCN(CC)c1nc(C)cc(OP(=S)(OC)OC)n1 |  | 7.98% (inactive) |
| CCCOc1nn(C(=O)NS(=O)(=O)c2ccccc2C(=O)OC)c(=O)n1C |  | 3.72% (inactive) |
| FC(F)C(F)(F)OCC(Cn1cncn1)c1ccc(Cl)cc1Cl (stereo not given) |  | -7.61% (inactive) |
| CCS(=O)(=O)c1cccnc1S(=O)(=O)NC(=O)Nc1nc(OC)cc(OC)n1 |  | 8.89% (inactive) |
| CCNc1nc(Cl)nc(NC(C)(C)C#N)n1 |  | -8.97% (inactive) |
| CC1=C(C(=O)Nc2ccccc2)S(=O)(=O)CCO1 |  | -3.04% (inactive) |
| Brc1c(Br)c(Br)c(Br)c(Br)c1Br |  | -1.22% (inactive) |
| CC1=C(C(=O)Nc2ccccc2)SCCO1 |  | 2.7% (inactive) |
| CCN(CC)C(=O)SCc1ccc(Cl)cc1 |  | -3.67% (inactive) |
| CC(=NC#N)N(C)Cc1ccc(Cl)nc1 |  | -2.62% (inactive) |
| CCC(C)(C)c1ccc(O)c(C(C)(C)CC)c1 |  | -4.98% (inactive) |
| O=P(O)(O)CCCl | inactive |  |
| CNC(=O)Oc1cccc(N=CN(C)C)c1 |  | 8.77% (inactive) |
| CCCC1COC(Cn2cncn2)(c2ccc(Cl)cc2Cl)O1 (stereo not given) |  | -6.35% (inactive) |
| O=S1OC[C@@H]2[C@H](CO1)[C@@]1(Cl)C(Cl)=C(Cl)[C@]2(Cl)C1(Cl)Cl (stereo not given in full) | inactive |  |
| O=C(Nc1ccccc1)Nc1ccnc(Cl)c1 |  | -4.65% (inactive) |
| CCSC(C)CC1CC(=O)C(/C(CC)=N/OC/C=C/Cl)=C(O)C1 (stereo not given) |  | 4.06% (inactive) |

| Compound | Potency | activation |
| --- | --- | --- |
| COP(=O)(OC)SCn1c(=O)oc2cc(Cl)cnc21 |  | 1.09% (inactive) |
| O=C(NC(=O)c1c(F)cccc1F)Nc1cc(Cl)c(OC(F)(F)C(F)F)c(Cl)c1 |  | 4.99% (inactive) |
| COC(=O)NS(=O)(=O)c1ccc(N)cc1 | inactive |  |
| CC1(C)CC/C(=C\c2ccc(Cl)cc2)C1(O)Cn1cncn1 (stereo not given) |  | -5.65% (inactive) |
| CCNc1nc(NC(C)C)nc(OC)n1 |  | 2.56% (inactive) |
| C/C(=N\C(N)=O)N(C)Cc1ccc(Cl)nc1 |  | 2.84% (inactive) |
| Clc1ccc(C(Cl)(Cl)Cl)cc1 |  | 5.23% (inactive) |
| CCOS(=O)(=O)OCC |  | 2.71% (inactive) |
| [CH3][Sn]([CH3])([Cl])[Cl] |  | 1.22% (inactive) |
| O=C(NC(=O)c1c(F)cccc1F)Nc1cc(Cl)c(OC(F)(F)C(F)C(F)(F)F)c(Cl)c1F (stereo not given) |  | 8.91% (inactive) |
| [Ga]#[As] |  | 0.0597% (inactive) |
| Nc1nc(N)nc(N)n1 |  | -0.714% (inactive) |
| CCCSP(=O)(OCC)Oc1ccc(Br)cc1Cl (stereo not given) |  | -8.17% (inactive) |
| COc1ccc(/C(=C/C(=O)N2CCOCC2)c2ccc(Cl)cc2)cc1OC |  | -0.261% (inactive) |
| Cc1cc(Cl)ccc1OCC(=O)O | inactive |  |
| O=C=Nc1ccc(Cl)cc1 |  | -4.77% (inactive) |
| c1cc(OCC2CO2)cc(OCC2CO2)c1 (stereo not given) |  | -4.69% (inactive) |
| CNC(=S)S |  | -6.92% (inactive) |
| Brc1ccc(Br)cc1 |  | 1.6% (inactive) |
| O=[N+]([O-])c1ccc(Oc2ccc(Cl)cc2Cl)cc1 |  | -9.28% (inactive) |
